“And” between values parts separate entries of the source, which are not always exact repeats. Equal entries are not always repeated. Results filed as inconclusive are left out. Where a call stands in place of a potency, no number is given. More than one record can exist for a structure, and the calls need not agree. The source made the active and inactive calls. Calls follow the shape of the dose curve; as a rule, active = well fitted activation curve with a large enough effect in the repeat runs; inconclusive = weak or mixed curves; inactive = flat fitted curve, though single readings scatter.
Assay: A CellTox Green Cytotoxicity Assay to monitor cytotoxicity in HEK293 cells - 8 hour (AID 1224884); also: nearly all actives have a fitted effect of over 35% in size
Settings: CellTox Green fluorescence; series mostly up to 76.8 µM
In short: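 HEK293 cells premixed with CellTox Green dye were seeded at 600 cells/well and left 5 h at 37 C/5% CO2 before pin transfer of 23 nL compound in DMSO. Fluorescence from dye bound to dead-cell DNA was read during 40 h treatment.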
With `CC1=C(/C=C/C(C)=C/C=C/C(C)=C/CO)C(C)(C)CCC1` the Potency was “inactive”. For `NCc1cccc(CN)c1`, the Potency was “inactive”. With `CN(C)c1cccc(O)c1` the Potency was “inactive”. In the case of `OCC1CCCO1` (centres undefined), the Potency is reported as “inactive”. For `CCCCC(CC)C(=O)OCCOCCOCCOC(=O)C(CC)CCCC` (centres undefined), the Potency was “inactive”. For `O=S(=O)(O)CCS`, the Potency was “inactive”. In the case of `Oc1ccc2ccccc2c1`, the Potency is reported as “inactive”. In the case of `Cc1ccc(C(=O)O)o1`, the Potency is reported as “inactive”. In the case of `ClC1=C(Cl)C(Cl)(Cl)C(Cl)=C1Cl`, the Potency is reported as “inactive”. For `OC[C@@H](O)[C@H](O)[C@H](O)[C@@H](O)CO`, the Potency was “inactive”. With `CCOC(=O)/C=C\C(=O)OCC` the Potency was “inactive”. In the case of `CC1=CC[C@H]2C[C@@H]1C2(C)C`, the Potency is reported as “inactive”. In the case of `O=C(c1ccc(O)cc1)c1ccc(O)cc1O`, the Potency is reported as “inactive”. For `CCc1ccccc1O`, the Potency was “inactive”. For `COCC(C)O` (centres undefined), the Potency was “inactive”. In the case of `CC(C)NCC(O)COc1cccc2ccccc12` (centres undefined), the Potency is reported as “inactive”. In the case of `CCCCCCOC(C)=O`, the Potency is reported as “inactive”. For `CC(C)n1c(/C=C/[C@@H](O)C[C@@H](O)CC(=O)O)c(-c2ccc(F)cc2)c2ccccc21`, the Potency was “inactive”. With `c1ccc2ccccc2c1` the Potency was “inactive”. In the case of `CC(C)(C)C1CCC(O)CC1` (centres undefined), the Potency is reported as “inactive”. With `O=S(=O)(O)c1cc(S(=O)(=O)O)c2c(N=Nc3ccccc3)c(O)ccc2c1` the Potency was “inactive”. With `Cn1c([N+](=O)[O-])cnc1COC(N)=O` the Potency was “inactive”. For `CCCCCCCCC`, the Potency was “inactive”. In the case of `Cc1ccc(N)c(S(=O)(=O)O)c1`, the Potency is reported as “inactive”. For `C=C(C)C(=O)OCCCCCC`, the Potency was “inactive”. For `Oc1c(Cl)cc(Cl)c(Cl)c1Cl`, the Potency was “inactive”. For `Cc1cc(O)c2c(c1)C(=O)c1cc(O)cc(O)c1C2=O`, the Potency was “inactive”. For `Nc1c(S(=O)(=O)O)cc(Br)c2c1C(=O)c1ccccc1C2=O`, the Potency was “inactive”. With `C=C(C)C(=O)OCC(CC)(COC(=O)C(=C)C)COC(=O)C(=C)C` the Potency was “inactive and 24.1 µM (active)”. In the case of `Nc1cc(-c2ccncc2)c[nH]c1=O`, the Potency is reported as “inactive”. With `CS(=O)(=O)Nc1ccc([N+](=O)[O-])cc1Oc1ccccc1` the Potency was “inactive”. With `CCCCC(CC)COC(=O)CCCCCCCC(=O)OCC(CC)CCCC` (centres undefined) the Potency was 54.9 µM (active) and inactive. With `CN(C)c1ccc(C(=N)c2ccc(N(C)C)cc2)cc1` the Potency was “inactive”. In the case of `CCCCCCC(C)(C)S`, the Potency is reported as “inactive”. For `CCOC(=O)C1OC1c1ccccc1` (centres undefined), the Potency was “inactive”. With `Clc1ccc(Cl)c(Cl)c1Cl` the Potency was “inactive”. With `CNC[C@H](O)[C@@H](O)[C@H](O)[C@H](O)CO` the Potency was “inactive”. In the case of `C=C(C)C(=O)OCCC[Si](OC)(OC)OC`, the Potency is reported as “inactive”. For `CCCCC(CC)COC(=O)/C=C\C(=O)OCC(CC)CCCC` (centres undefined), the Potency was “inactive”.

— PubChem BioAssay (Tox21)
Potency is read from the fitted curve at half-maximal effect.
